High-throughput results: PubChem BioAssay, several laboratories
Rows were chosen to be rich in hits. Some 11% of all compounds tested hit in one or more screens of this group.
INS promoter inh – inhibitors of insulin promoter-driven GFP, primary screen, imaging, TRM-6 cells (human fetal islet line), eGFP reporter, cell count | reporter expression induced with tamoxifen | inhibition, % at 2 µM | 130,000 tested, 0.9% active;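 active = inhibition above the mean plus 3 SD, with well images judged a real hit on visual review, cut at about 60% in these data, passing the limit was not always enough; inconclusive = inhibition over the cutoff but images rejected on review; inactive = inhibition not above the cutoff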
Insulin prom up – insulin promoter activators in MIN6 cells, imaging, high-content screening, mouse beta cells. MIN6 insulin promoter-GFP reporter; stronger effect = higher value. z-score at 5 µM. 190,000 tested, 0.3% active. AID 1625, 2009;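 active = z-score above 3 at 5 µM with at least 500 cells counted in the well; inconclusive = wells under 500 cells, flagged as cytotoxic or low count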
Autophagy mod – autophagy modulators in MEF cells, primary screen, imaging, high-content, MEF GFP-LC3 | MEF GFP-LC3 puncta imaging; test concentration mostly 10 µM | calls only at 10 µM (by protocol) | 190,000 tested, 0.98% active;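 active = percentage of spot-positive cells more than 3 SD above its plate mean, without a fluorescence outlier flag or 80% toxicity; inconclusive = no clear call, values can overlap the other calls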
WT yeast gro inh – growth inhibition of WT strain, primary screen, mitochondrial fusion inhibitor project, WT and mutant strains, chemical genetic. AID 1362, 2008. inhibition, % at 10 µM. mitochondrial fusion phenotypic screen. 190,000 tested, 2.1% active; in the data active = inhibition above about 58%; tested in S. cerevisiae
L major viab – Leishmania major promastigote growth inhibition, primary screen | Leishmania major promastigotes, resazurin fluorescence viability | inhibition, % at 10 µM | 200,000 tested, 9% active | AID 1063, 2008; in the data active = inhibition above about 50%;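 note: promastigotes grown with compound for 44 hours at 28 °C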
L major 1uM – Leishmania major promastigote growth inhibition, confirmation, 1 µM repeat of primary hits | shares compounds with L major viab | L. major promastigote growth, resazurin fluorescence, 48 h | inhibition, % at 1 µM | 1,100 tested, 13% active | AID 1258, 2008;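 active = inhibition above about 50% in both repeat tests, limit read from the data; inconclusive = one repeat under the set limit, the other over it; inactive = both repeats under the set limit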
Numbers stand for hits.

`Nc1nc(-c2cccs2)c(NC(=O)c2ccccc2)s1` gave Insulin prom up inactive, WT yeast gro inh inactive, L major viab 86.2 and L major 1uM inactive.
Screening CSCCC(NC(=O)c1cccc([N+](=O)[O-])c1)C(=O)O (centres undefined) returned INS promoter inh inactive, Insulin prom up inactive, Autophagy mod inactive, WT yeast gro inh inactive, L major viab 78.7 and L major 1uM inactive.
c1ccc2c(NC3CCCC3)nnc(NC3CCCC3)c2c1 was read as INS promoter inh inactive, Insulin prom up inactive, Autophagy mod inactive, WT yeast gro inh inactive, L major viab 97.2 and L major 1uM inactive.
Screening CN(C)CCCC(C)(O)C(Cc1ccccc1)c1ccccc1 (centres undefined) returned INS promoter inh inactive, Insulin prom up inactive, Autophagy mod inactive, WT yeast gro inh inactive, L major viab 85.8 and L major 1uM inactive.
O=S(=O)(CC(CN1CCCCC1)N1CCCCC1)c1ccc2ccccc2c1 (centres undefined) was read as Insulin prom up inactive, Autophagy mod inactive, WT yeast gro inh inactive, L major viab 99 and L major 1uM inconclusive.
COc1ccc(-c2c[n+]3c(n2-c2c(C)n(C)n(-c4ccccc4)c2=O)CCCCC3)cc1 was read as Insulin prom up inactive, Autophagy mod inactive, WT yeast gro inh inactive and L major viab inactive.
For COc1ccc(N(C(C)=O)S(=O)(=O)c2cccs2)cc1 the results were INS promoter inh inactive, Autophagy mod inactive, WT yeast gro inh inactive and L major viab inactive.
COc1ccc(-n2c(C)cc(C)c(C(C)=O)c2=S)cc1 was read as INS promoter inh inactive, Insulin prom up inactive, Autophagy mod inactive, WT yeast gro inh inactive and L major viab inactive.
Screening CCCCc1nc2ccccc2c(=O)n1NC(=O)c1c(O)c2c(n(CC(C)C)c1=O)CCCC2 returned INS promoter inh inactive, Insulin prom up inactive, Autophagy mod inactive, WT yeast gro inh inactive and L major viab inactive.
CC(=O)c1cccc(S(=O)(=O)N2CCN(c3nc4cc(C)cc(C)c4cc3C#N)CC2)c1 was read as INS promoter inh inactive, Insulin prom up inactive, Autophagy mod inactive, WT yeast gro inh inactive, L major viab 50 and L major 1uM inactive.
CCn1cc(C(=O)N[C@H](C)c2ccccc2)c(=O)c2cc(F)c(N3CCN(C)CC3)cc21 was read as INS promoter inh inactive, Autophagy mod inactive, WT yeast gro inh inactive, L major viab 85.4 and L major 1uM inactive.
S=c1[nH]c(-c2ccccc2)cs1 was read as Insulin prom up inactive, Autophagy mod inactive, WT yeast gro inh inactive, L major viab 77.3 and L major 1uM inactive.
Screening O=Cc1ccc(OC2OCCOC2Oc2ccc(C=O)cc2)cc1 (centres undefined) returned INS promoter inh inactive, Insulin prom up inactive, Autophagy mod inactive, WT yeast gro inh inactive, L major viab 53.2 and L major 1uM inactive.
CNCCCN1c2ccccc2CCc2ccccc21 was read as INS promoter inh inactive, Autophagy mod inactive, WT yeast gro inh inactive, L major viab 82.4 and L major 1uM inactive.
For COc1ccc(N2COC3c4cccc5cccc(c45)C32)cc1 (centres undefined) the results were INS promoter inh inactive, Autophagy mod inactive, WT yeast gro inh inactive, L major viab 75 and L major 1uM inactive.
`Cc1ccc(/C=C\c2nccc3c2[nH]c2ccccc23)cc1` gave Insulin prom up inactive, Autophagy mod inactive, WT yeast gro inh inactive, L major viab 68.1 and L major 1uM inactive.
For OC1(c2ccc(F)cc2)CCN(Cc2ccccc2)C1 (centres undefined) the results were Insulin prom up inactive, Autophagy mod inactive, WT yeast gro inh inactive, L major viab 88.1 and L major 1uM inactive.
`C/C(=N\O)C(=O)C(CN1CCCCC1)CN1CCCCC1` gave INS promoter inh inactive, Insulin prom up inactive, Autophagy mod inactive, WT yeast gro inh inactive, L major viab 78.3 and L major 1uM inactive.
For CCOC(=O)N1CCC(NS(=O)(=O)c2cc3c(cc2Cl)NC(=O)CO3)CC1 the results were Insulin prom up inactive, Autophagy mod inactive, WT yeast gro inh inactive, L major viab 55.0 and L major 1uM inactive.
C#CC[N+]1(CC#Cc2ccccc2)CCCCC1 was read as INS promoter inh inactive, Insulin prom up inactive, Autophagy mod inactive, WT yeast gro inh inactive and L major viab inactive.
CC(C)c1csc(CN2CCC(N3CCC(C(=O)NCC4CCCO4)CC3)CC2)n1 (centres undefined) was read as Insulin prom up inactive, Autophagy mod inactive, WT yeast gro inh inactive and L major viab inactive.
COc1cc(/C=N/NC(=O)c2ccoc2C)cc(OC)c1O was read as INS promoter inh inactive, Insulin prom up inactive, Autophagy mod inactive, WT yeast gro inh inactive and L major viab inactive.
